Compound activity from PubChem BioAssay.
An excerpt weighted towards active compounds, which were near 2.4% of everything screened.
POLH inh: blocks human DNA polymerase eta activity; 390,000 compounds, 1.2% hits; Q9Y253; Potency, µM (titrated, usually from 114 µM), for inactives: at the top dose activity change, negative = inhibition, usual class: inhibitors; AID 588591; recombinant Pol eta, fluorescent DNA replication assay; note: % is set by controls: 0 for no effect and ±100 for the full control effect
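Pol eta (10 nM) was preincubated with compounds for 15 min at room temperature, after which fluorescent replication substrate (50 nM final) was added to start the reaction. Fluorescence was read kinetically at 0 and 10 min.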
WRN inhibitor: blocks human WRN helicase; Q14191; WRN helicase unwinding, fluorescent forked duplex, kinetic; Potency, µM (doses to about 114 µM), inactives show at the top dose activity change, negative = inhibition, usual class: inhibitors; 360,000 compounds, 0.46% hits; AID 651768; note: % is set by controls: 0 for no effect and ±100 for the full control effect; nearly all actives have a fitted effect of over 55% in size
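Fluorescence dequenching readout, ex 525 nm/em 598 nm, kinetic mode: forked duplex DNA (100 nM final) with adjacent fluorophore and quencher unwound by WRN (20 nM final) with 2 mM ATP. Compound preincubation 15 min, room temperature.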
Pol kappa inh: DNA polymerase kappa (human) inhibition; 400,000 compounds, 0.53% hits; AID 588579; purified Pol kappa, fluorescent DNA synthesis assay, 10 min; Potency, µM (top dose mostly 107 µM), for inactives: at the highest dose activity, negative = inhibition, usual class: inhibitors; Q9UBT6; note: % is set by controls: 0 for no effect and ±100 for the full control effect
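10 nM Pol kappa was preincubated with compounds for 15 min at room temperature. Reaction started with 50 nM (final) substrate. Fluorescence read kinetically at 0 and 10 min.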
FEN1 inhibitor: inhibitors of human flap endonuclease 1. P39748. Recombinant FEN1 flap cleavage, fluorescence, 15 min. Potency, µM (doses to about 114 µM), for the others: top-dose activity change, negative = inhibition, usual class: inhibitors. 390,000 compounds, 0.35% hits. AID 588795; note: % is set by controls: 0 for no effect and ±100 for the full control effect; nearly all actives have a fitted effect of over 65% in size
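Compounds are tested as a concentration series against 10 nM FEN1; after a 15 min room-temperature preincubation, 50 nM substrate starts cleavage, with plate reads at 0 and 15 min. Normalized responses are fitted by a Hill equation.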
POLB inh: DNA polymerase beta (human) inhibition; P06746; Pol beta primer extension/strand displacement, fluorescence kinetic; Potency, µM (highest dose often 114 µM), inactives show at the highest dose activity change, negative = inhibition, usual class: inhibitors; 340,000 compounds, 1.3% hits; AID 485314; note: % is set by controls: 0 for no effect and ±100 for the full control effect
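10 nM enzyme + cpd, 15 min RT; start with substrate 50 nM final; read 0 min and after 10 min RT. Corrected, normalized data; 4-parameter Hill curve fit.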
POLI inh: blocks human DNA polymerase iota activity. Q9UNA4. Pol iota fluorescent replication assay, 10 min. Potency, µM (highest dose often 115 µM), without a hit: at the highest dose activity, negative = inhibition, usual class: inhibitors. 390,000 compounds, 1% hits
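Pol iota at 10 nM preincubated 15 min with compounds at room temperature; reaction started with fluorescent substrate, 50 nM final. Fluorescence read kinetically at 0 and 10 min; buffer-only wells as negative control.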
Numbers without * were called inactive; i = inactive; ? = inconclusive; . = no result shown; [ ] = dose if it differs, or a comment. Calls come from the whole dose curve; as a rule, active = well fitted curve in the direction sought with a large enough effect; inconclusive = small, poorly fitted or top-dose-only effect, or another doubt; inactive = no such curve, though single readings can be large; an effect the other way counts as inactive or inconclusive. Potency is the fitted concentration of half-maximal effect.

SMILES | POLH inh | WRN inhibitor | Pol kappa inh | FEN1 inhibitor | POLB inh | POLI inh
CCN(Cc1ccccc1)C(=O)Cn1c(=O)n(-c2cccc(C)c2)c(=O)c2c1c1cc(OC)ccc1n2C | -13% | . | 7% | 4% | 5% | 10%
CCc1ccc(OCC(=O)N(Cc2ccco2)Cc2ccco2)cc1 | -19% | . | -7% | 2% | 0% | 15%
COc1cc2c(NC3CCN(C)CC3)nc(N3CCCN(C)CC3)nc2cc1OCCCN1CCCC1 | . | . | ? | 10µM* | . | ?
COc1cc(Cl)c(C)cc1NC(=O)c1ccccc1NC(=O)CN1CCOCC1 | 79µM* | -4% | ? | -16% | ? | ?
Cc1ccc(OCCCSc2nc(-c3ccc(C(C)(C)C)cc3)nc3cc(=O)[nH]n23)cc1C | 45µM* | . | -20% | ? | ? | 1%
O=C(Cn1c(=O)ccc2cc(S(=O)(=O)N3CCCC3)ccc21)Nc1ccc(Cl)cc1 | -13% | . | -6%[60.1 µM] | -6% | -17% | 15%
COc1ccc2c(CC(=O)NCc3ccc4c(c3)OCO4)coc2c1 | 50µM* | ? | ? | 1% | 18µM* | ?
Cn1cc(-c2cc3n(n2)CCC(=O)N3CCCC(=O)Nc2ccc(Cl)cc2)c2ccccc21 | -11% | . | 3%[60.1 µM] | 9% | ? | 89µM*
CCN(c1ccc(C)cc1C)S(=O)(=O)c1nnc(NC(=O)C(C)C)s1 | -11% | -2% | -17% | 16% | -3% | 10%
O=C(CCS(=O)(=O)c1ccccc1)Nc1nc2cc3c(cc2s1)OCO3 | ? | -31% | -17% | 0% | ? | 71µM*
COc1cccc(/C=N/Nc2snc(SC)c2C#N)c1O | ? | 50µM* | -17% | -16% | ? | ?
COc1ccc(C)cc1N/C(N)=N/c1nc(C)cc(C)n1 | -5% | 0% | -6% | -5% | 13% | 9%
COC1=C(Nc2ccc(OC)cc2)C(=O)c2ccccc2C1=O | -8% | -10%[57.1 µM] | -5% | -15% | ? | ?
Nc1nc(=S)ss1 | -2% | -31% | -12% | -27% | . | 28µM*
O=C(NCCN1CCCCC1)c1ccc(Cn2c(SCc3ccccc3)nc3cccnc32)cc1 | -16% | . | 7% | 3% | 31% | 29%
CC(=O)NC(=S)Nc1ccc(NC(=S)NC(=O)/C=C/c2ccco2)cc1 | ? | 3%[11.6 µM] | -31% | -2% | ? | 32µM*
CCOC(=O)CNC(=O)C1CCCCC1 | . | . | 3% | -2% | . | 21%
CCCCCNC(=O)c1ccc2c(=O)[nH]c3c(C(=O)NCC4CCCO4)sc(=S)n3c2c1 (configuration not stated) | 25µM* | ? | -44% | -5% | -8% | -19%
CN(C)CCP(=O)(c1ccccc1)c1ccccc1 | -15% | -7% | 0% | 14% | 20% | -1%
CCN(CC)CCCNC(=O)C1CCN(S(C)(=O)=O)CC1 | -25% | . | -1%[60.1 µM] | -3% | -1% | 22%
CCN(C(=O)COC(=O)c1cc2c(s1)CCC(C)C2)c1c(N)n(Cc2ccccc2)c(=O)[nH]c1=O (configuration not stated) | ? | -3%[11.6 µM] | -7% | 1% | . | ?
OC(CN1CCCCC1)c1ccccc1 (configuration not stated) | . | . | 2% | -8% | . | 13%
O=c1cc(-c2ccccc2O)oc2cc(O)ccc12 | . | . | -6%[60.1 µM] | . | . | .
CCOC(=O)c1c(S(=O)(=O)N2CCN(c3cc(Cl)ccc3C)CC2)c(C)n(C)c1C | -10% | . | -7% | -33% | 8% | -16%
CCOc1ccccc1C(=O)Nc1c(C(=O)Nc2ccc(F)cc2)oc2ccccc12 | ? | . | -9% | -3% | -2% | 20%
SMILES | POLH inh | WRN inhibitor | Pol kappa inh | FEN1 inhibitor | POLB inh | POLI inh
CCCCC1(C)NC(=S)N2N1C(=S)NC2(C)CCCC (configuration not stated) | -12% | 56µM* | 0% | 6% | 24% | ?
Cc1ccc(-c2nc3ccccc3[nH]2)cc1NC(=O)COc1cccc(C)c1C | -1% | . | -36% | -22% | 27% | 89µM*
O=C(NNC(=O)c1cc2cc3ccccc3nc2s1)c1ccc(F)cc1 | ? | -23%[57.1 µM] | -37% | -10% | 0.32µM* | ?
NC(=O)Nc1ccc(/C=C2\C=Cc3ccccc32)cc1 | . | . | -11% | -17% | . | 5%
COc1ccc(/C=N/Nc2nncn2N)cc1Br | -26% | -11% | -1% | 1% | -4% | 8.9µM*
Cc1cc(C)c2c(N)c(C(=O)Nc3ncc(C)s3)sc2n1 | -16% | -25% | -25% | ? | 45µM* | -11%
Cc1ccc(S(=O)(=O)Nc2cc(=O)[nH]c(SCC(=O)Nc3cccc(C(F)(F)F)c3)n2)cc1 | -4% | 5% | -2% | -1% | 58% | 125%
COc1ccc(-n2c(Cc3cccn3C)nnc2SCC(=O)NCc2ccc(F)cc2)cc1 | -23% | 6% | 12% | 20% | -26% | 52%
O=C(O)c1ccc2c(=O)n3c(nc2c1)/C(=C/c1ccc(C(F)(F)F)cc1)CC3 | ? | -9% | 4% | ? | 5% | 79µM*
Brc1cccc[n+]1CCCCCC[n+]1ccccc1Br | . | . | 7% | 79µM* | . | 4%
CN1/C(=C/c2cc[n+](C)c3ccccc23)C=Cc2ccccc21 | -18% | 28µM* | -17% | 45µM* | 32µM* | 27%
Cc1ccc2nc3c(cc2c1)c(C)nn3-c1ccccc1 | -18% | 5% | 19% | 6% | 20% | 8%
O=C(N/N=C/c1ccco1)c1cc(-c2ccc(Cl)s2)[nH]n1 | -9% | -16% | -29% | -15% | ? | ?
CCOc1cc(-c2ccc(OC(=O)c3ccc(C)cc3)c(OC)c2)cc(=O)c2c(C)oc(C)c12 | -8% | . | -14% | -2% | 4% | -18%
Cn1c(=O)c2cc(S(=O)(=O)NC(Cc3ccccc3)C(=O)Nc3ccc(F)cc3)ccc2n(C)c1=O (configuration not stated) | -3% | . | -2% | 12% | 13% | ?
Cc1ccc(CNC(=O)c2cccc3c2C(=O)c2ccc(N4CCCCC4)cc2S3(=O)=O)cc1 | -20% | 50µM* | -17% | 17% | . | ?
CCc1ccc(NC(=O)c2cc(CN3CCOCC3)on2)cc1 | -19% | . | -24% | 0% | -23% | 10%
COc1ccc(C(=O)Nc2ccc(OC)c([N+](=O)[O-])c2)cc1Br | ? | -9% | -15% | -12% | 20µM* | -48%
